Bioassay records (PubChem)
AMA1 RON2 block = qHTS for Inhibitors of AMA1-RON; Towards Development of Antimalarial Drug Lead: Primary Screen | Plasmodium falciparum AMA1 (3D7) - RON2 peptide interaction | Potency, µM (highest dose often 58.2 µM), actives largely listed as inhibitors | AID 720542, 2013 | AlphaScreen AMA1-biotinylated RON2 peptide binding | 360,000 compounds, 0.2% hits; further: nearly all actives have a fitted effect of over 45% in size
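AMA1 (3D7) with his tag at 25 nM final met compounds first, then biotinylated RON2 peptide at 25 nM; detection used donor plus acceptor beads, 10 µg/mL apiece, read by AlphaScreen after 30 min at room temperature.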
AmpC inh no detg = qHTS Inhibitors of AmpC Beta-Lactamase (assay without detergent). P00811. AmpC nitrocefin hydrolysis, absorbance 480 nm, 0.0001% Triton. Potency, µM (titrated, usually from 57.1 µM), usual class: inhibitors. 330,000 compounds, 0.52% hits. AID 485341, 2010; further: nearly all actives have a fitted effect of over 20% in size
Target sequence (P00811 whole entry, looked up): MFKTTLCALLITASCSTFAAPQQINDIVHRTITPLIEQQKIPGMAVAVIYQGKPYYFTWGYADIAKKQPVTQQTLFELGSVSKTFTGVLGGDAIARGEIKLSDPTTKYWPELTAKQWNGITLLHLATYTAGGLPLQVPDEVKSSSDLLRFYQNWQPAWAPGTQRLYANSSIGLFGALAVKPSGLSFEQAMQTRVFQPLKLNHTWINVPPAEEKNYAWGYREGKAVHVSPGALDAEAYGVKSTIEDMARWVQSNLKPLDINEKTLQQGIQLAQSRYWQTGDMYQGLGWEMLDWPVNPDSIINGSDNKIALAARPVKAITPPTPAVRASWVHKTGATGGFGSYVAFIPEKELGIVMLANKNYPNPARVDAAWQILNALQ
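AmpC (5.3 nM in the dispensed reagent) in 20 mM phosphate pH 7.0 with 0.01% (detergent screen) or 0.0001% Triton X-100 was preincubated with compounds for 15 min at room temperature. Nitrocefin was then added from an 800 uM solution, and hydrolysis was followed at 480 nm.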
AmpC detergent = qHTS Inhibitors of AmpC Beta-Lactamase (assay with detergent); P00811; AmpC hydrolysis of nitrocefin, absorbance 480 nm, 0.01% Triton; 370,000 compounds, 0.041% hits; AID 485294, 2010; Potency, µM (series often up to 114 µM), actives largely listed as inhibitors; further: nearly all actives have a fitted effect of over 25% in size
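20 mM phosphate pH 7.0 + 0.01% (detergent screen) or 0.0001% Triton X-100; 5.3 nM AmpC reagent; cpd preinc 15 min RT; nitrocefin (800 uM stock) to start; A480 q20 s × 4 min; Activity was normalised to no-enzyme and no-compound control wells.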
FMDV inh = High Throughput Screening for Foot and Mouth Disease Virus Antivirals | FMDV antiviral cell-based qHTS | Potency, µM (top dose mostly 57.9 µM), usual class: inhibitors | 410,000 compounds, 1.2% hits | AID 1159524, 2015; calls by dose curve; tested in HEK293T cells; further: read-out not given here; nearly all actives have a fitted effect of over 45% in size
Sm TGR block = qHTS Assay for the Inhibitors of Schistosoma Mansoni Peroxiredoxins. purified TGR, DTNB reduction, TNB absorbance 405 nm. Potency, µM (top dose mostly 114 µM), hits mostly inhibitors. 360,000 compounds, 3% hits. Schistosoma mansoni thioredoxin glutathione reductase (TGR), Q962Y6; further: nearly all actives have a fitted effect of over 60% in size
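TGR 20 nM + NADPH 100 uM (dispensed conc.), cpd preinc 15 min RT; start with NADPH (500 uM addition) then DTNB (15 mM addition). Kinetic TNB absorbance, 405 nm filter. Four-parameter Hill fit across titration.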
Of the large screens only hits and unclear results are named; the others gave an inactive call; ! = not confirmed by another sample. An excerpt weighted towards active compounds, which were near 4.1% of everything screened. Unless noted, the call rests on the fitted dose curve; in most records, active means well fitted curve in the direction sought with a large enough effect; inconclusive means small, poorly fitted or top-dose-only effect, or another doubt; inactive means no such curve, though single readings can be large; an effect the other way counts as inactive or inconclusive.

COc1cc(OC)cc(C(=O)Nc2ccc3nc(N4CCC(C)CC4)cc(C)c3c2)c1	none (no result: AMA1 RON2 block, AmpC inh no detg)
CCCCNC(=O)CS(=O)Cc1nc(-c2ccc(C)cc2)oc1C (centres undefined)	AmpC detergent inconclusive, Sm TGR block 45µM
CC(C)CCSc1cc(NCCO)c([N+](=O)[O-])c2nonc12	AmpC detergent inconclusive, Sm TGR block 2.51µM
O=C(CSc1nnc(SCc2ccccc2)s1)N/N=C/C=C/c1ccco1	AmpC inh no detg 11µM, AmpC detergent inconclusive, Sm TGR block 40µM
O=C(O)/C=C\C(=O)NNC(=O)c1cc(-c2ccccc2)n[nH]1	Sm TGR block 22.4µM
CN(C(=O)CC1C(=O)NCCN1Cc1c(F)cccc1Cl)C1CCOCC1 (centres undefined)	Sm TGR block 50.1µM
Cc1ccc(CNC(=O)C(=O)NCC(c2ccco2)S(=O)(=O)c2cccs2)cc1 (centres undefined)	Sm TGR block inconclusive (no result: AMA1 RON2 block, AmpC inh no detg)
Cc1cccc(Cn2c(SCc3ccc(C(=O)NCCc4ccccc4)cc3)nc3ccncc32)c1	none (no result: AMA1 RON2 block, AmpC inh no detg)
Cc1ccc(CNC(=O)c2sc3nc4n(c(=O)c3c2C)CCCC4)cc1	Sm TGR block 56.2µM (no result: AMA1 RON2 block, AmpC inh no detg)
Cc1[nH]ccc(=O)c1OCc1ccccc1	AmpC inh no detg inconclusive
COc1cccc(NC(=O)C2COc3ccccc3O2)c1 (centres undefined)	AmpC detergent inconclusive
CCN1CCN(CC2COc3ccccc3O2)CC1 (centres undefined)	none
C=CCn1c(=O)[nH]c2cc(C(=O)N3CCN(c4cc(C)ccc4C)CC3)ccc2c1=O	none
COc1ccc(NC(=O)N2CC[C@@]3(CCCN(C(C)=O)C3)C2)cc1	none (no result: AMA1 RON2 block, AmpC inh no detg, AmpC detergent, Sm TGR block)
COC(=O)c1ccccc1NC(=O)c1nc(S(=O)(=O)Cc2ccccc2)ncc1Cl	FMDV inh 32µM, Sm TGR block 2.8µM
CCOc1ccccc1N1Cc2ccccc2C1	Sm TGR block 12.6µM
COc1ccccc1C(=O)Nc1cccc(C(=O)OCc2cc(=O)n3nc(C4CC4)sc3n2)c1	none (no result: AMA1 RON2 block, AmpC inh no detg)
COc1ccc(/C=C/C(=O)c2ccccc2)cc1COc1ccc(F)cc1	FMDV inh inconclusive
Cc1ccccc1C1(CC(=O)N2CCC[C@H]2C(N)=O)CC(=O)N(C2CCCC2)C1=O (some centres undefined)	none (no result: AMA1 RON2 block, AmpC inh no detg, AmpC detergent, Sm TGR block)
CCN1C(=O)S/C(=C/c2ccc(Sc3nc4ccccc4[nH]3)o2)C1=O	AmpC inh no detg inconclusive, AmpC detergent inconclusive, FMDV inh 16µM
COc1ccccc1C1C2C(=O)N(c3ccccc3)C(=O)C2ON1c1ccccc1 (centres undefined)	none
O=C(O)c1cc(N=Nc2c(O)ccc3ccccc23)cc(C(=O)O)c1	none
C=CCN1C(=O)/C(=C\c2ccco2)C(C(=O)OC)=C1C	AMA1 RON2 block inconclusive, AmpC detergent inconclusive, Sm TGR block 40µM
CCc1ccc(NC(=O)c2sc(-n3nc(C)c(CCC(C)C)c3C)nc2C)cc1	none (no result: AMA1 RON2 block, AmpC inh no detg)
COc1ccc(C2NC(=O)NC(O)(C(F)(F)F)C2C(=O)c2ccccc2)cc1OC (centres undefined)	Sm TGR block 35.5µM (no result: FMDV inh)
CS(=O)(=O)c1ncc(Cl)c(C(=O)N(Cc2ccc(Cl)cc2)Cc2ccco2)n1	FMDV inh inconclusive, Sm TGR block 1.8µM (no result: AMA1 RON2 block, AmpC inh no detg)
CCCCCn1c(CN2CCN(c3ccc(OC)cc3)CC2)nc2c1c(=O)[nH]c(=O)n2C	none (no result: AMA1 RON2 block, AmpC inh no detg)
Cc1cc(O)c(C(C)C)cc1N=Nc1ccccc1C(=O)O	FMDV inh inconclusive
Oc1cc2c(cc1O)C1c3ccc(O)c(O)c3OCC1(O)C2 (centres undefined)	AMA1 RON2 block 2µM, FMDV inh inconclusive, Sm TGR block 0.71µM
O=C(Nc1ccccc1C(=O)Nc1ccccc1)c1ccccc1Br	none (no result: AmpC inh no detg, AmpC detergent, Sm TGR block)
O=C(CSc1nnc(COc2ccccc2F)n1-c1ccccc1)NCc1ccco1	Sm TGR block 39.8µM
CC(=O)CCc1oc2ccc(C)cc2c1-c1ccc(C)o1	Sm TGR block 25.1µM
COc1ccc(C(=O)CCS(=O)(=O)c2ccc(C)cc2)cc1OC	FMDV inh inconclusive, Sm TGR block 0.447µM
CN1CCN(CCCN2c3ccccc3Sc3ccc(Cl)cc32)CC1	AMA1 RON2 block 15.8µM!, FMDV inh inconclusive
O=C(OCn1ncc(Br)c(Br)c1=O)c1ccccc1Cl	FMDV inh 14µM, Sm TGR block 1.3µM
O=C1c2ccccc2NC(c2ccc(Br)s2)N1O (centres undefined)	none (no result: AmpC inh no detg, AmpC detergent, Sm TGR block)
Cc1ccc2onc(CC(=O)N3CCN(c4ccc(F)cc4)CC3)c2c1	none (no result: AMA1 RON2 block, AmpC inh no detg)
O=C(NC(=S)NCc1ccccc1)c1ccccc1F	Sm TGR block inconclusive
COc1ccc(/C=C2/CSC/C(=C/c3ccc(OC)c(OC)c3)C2=O)cc1OC	AMA1 RON2 block inconclusive, FMDV inh 3.55µM (no result: AmpC inh no detg, AmpC detergent, Sm TGR block)
O=C(/C=C/c1ccco1)Nc1ccccc1C(=O)Nc1cccc(C(=O)O)c1	Sm TGR block 25µM
Cc1cc(O)c(C(=O)/C=C/c2ccccc2)c(=O)o1	FMDV inh 11.2µM, Sm TGR block inconclusive
CC(=O)C1=C(c2cccc([N+](=O)[O-])c2)N(C(C)=O)n2c(C)nnc2S1	FMDV inh inconclusive, Sm TGR block 22µM
Brc1ccccc1/C=N/Nc1ccc2ccccc2n1	none
N[C@](CC1c2ccccc2Oc2ccccc21)(C(=O)O)[C@H]1C[C@@H]1C(=O)O	none (no result: AMA1 RON2 block, AmpC inh no detg, AmpC detergent, Sm TGR block)
CC(=O)c1c(C)[nH]c(C(=O)OCC(=O)N2CCN(S(=O)(=O)c3ccc(C)cc3C)CC2)c1C	AmpC detergent inconclusive, FMDV inh 20µM, Sm TGR block inconclusive
COc1ccc(CN(C)C(=O)C(Cc2ccccc2)NC(=O)c2ccccc2)cc1F (centres undefined)	none
CC(C)(C)c1ccc(/C=N/Nc2ccc(C(=O)O)cc2)cc1	FMDV inh 7.1µM
CCCCNC(=O)CCCCCn1c(=O)[nH]c2cc(C(=O)OC)ccc2c1=O	none
CC(=O)c1ccc(N2CCN(C(=O)Nc3ccc(C(C)C)cc3)CC2)cc1	FMDV inh 14.1µM
CC(=O)C1(C)CC2(CC(C)(C)OC2=O)C(=O)O1 (centres undefined)	none (no result: AMA1 RON2 block, AmpC inh no detg, AmpC detergent, Sm TGR block)
CCc1ccc(OCC(=O)Nc2ccc(Cl)c(-c3nc4cc(C)cc(C)c4o3)c2)cc1	none (no result: AMA1 RON2 block, AmpC inh no detg)
CC(C)CCNC(=O)CCCN1C(=O)c2ccccc2Sc2ncccc21	none (no result: AMA1 RON2 block, AmpC inh no detg)
COC(=O)C1=C(C)N(c2cccc(OC)c2)C(=O)/C1=C\c1ccco1	AMA1 RON2 block inconclusive, AmpC detergent inconclusive, Sm TGR block 35µM
CN(C)S(=O)(=O)c1ccc(C(=O)Nc2ccnn2C2CCCCC2)cc1	AmpC detergent inconclusive, FMDV inh 28µM
O=C(NC(=S)N1CCCC1)c1ccccc1F	AmpC detergent inconclusive
COc1ccc(C2=NN(c3nc(-c4ccccc4)c(CC(=O)O)s3)C(c3ccco3)C2)cc1 (centres undefined)	AmpC inh no detg 14µM, Sm TGR block 20µM
Cn1cnc([N+](=O)[O-])c1Oc1cccc(O)c1	FMDV inh 40µM, Sm TGR block 32µM
